Hits are enriched below; roughly 6.1% of the tested compounds scored in any of these assays.
RORg inh – inhibitors of mouse ROR gamma transcriptional activity | Drosophila S2 Gal4-RORgamma UAS-luciferase reporter, 20 h | Potency, µM (top dose mostly 53.6 µM), hits mostly inhibitors | P51450 | 310,000 compounds, 5.4% hits; also: nearly all actives have a fitted effect of over 60% in size
Target sequence (P51450 whole entry, looked up, the tested form may be a part): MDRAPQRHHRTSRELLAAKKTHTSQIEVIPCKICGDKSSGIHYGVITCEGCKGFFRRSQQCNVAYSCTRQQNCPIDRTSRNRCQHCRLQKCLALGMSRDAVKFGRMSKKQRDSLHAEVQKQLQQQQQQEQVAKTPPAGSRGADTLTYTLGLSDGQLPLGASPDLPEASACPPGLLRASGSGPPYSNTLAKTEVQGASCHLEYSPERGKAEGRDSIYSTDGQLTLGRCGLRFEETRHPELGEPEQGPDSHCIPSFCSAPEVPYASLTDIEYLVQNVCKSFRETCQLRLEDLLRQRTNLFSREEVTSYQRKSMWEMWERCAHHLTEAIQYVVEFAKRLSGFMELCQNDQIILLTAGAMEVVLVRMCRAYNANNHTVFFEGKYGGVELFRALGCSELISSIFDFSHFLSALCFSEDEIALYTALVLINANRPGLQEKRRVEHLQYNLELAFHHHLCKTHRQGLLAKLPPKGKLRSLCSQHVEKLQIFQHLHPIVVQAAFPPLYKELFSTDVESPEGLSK
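Using a luciferase readout, inhibitors were identified by reduced reporter activity in Drosophila cells coexpressing a copper-inducible Gal4–ROR gamma fusion and UAS-driven Photinus luciferase, incubated 20 hr after 700 uM copper sulfate.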
VP16 counter – counter-screen for ROR gamma inhibitors: Gal4-VP16 reporter. Drosophila S2 Gal4-VP16 UAS-luciferase, luminescence, 20 h. Potency, µM (top dose mostly 53.6 µM), usual class: inhibitors. 310,000 compounds, 3.5% hits;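 also: Gal4-VP16 expression switched on by copper sulfate through the metallothionein promoter; nearly all actives have a fitted effect of over 50% in size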
S2 tox – cell viability loss in ATXN counter-screen. Potency, µM (titrated, usually from 56.7 µM), actives largely listed as cytotoxic. S2 cells (HEK-293 line with an ATXN2-luciferase reporter) viability, CellTiter-Fluor protease fluorescence, 24 h. 400,000 compounds, 0.49% hits. AID 651635; also: nearly all actives have a fitted effect of over 40% in size
ATXN2 expr inh – ATXN2 expression inhibition; HEK-293 ATXN2-luciferase reporter, luminescence, 24 h; Potency, µM (doses to about 57 µM), usual class: inhibitors; 360,000 compounds, 0.72% hits; also: nearly all actives have a fitted effect of over 55% in size
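ATXN2-luciferase reporter cells (luciferase flanked by upstream and downstream ATXN2 gene portions) were treated 24 h at 37 °C with compounds at up to 57 uM. SteadyGlo luminescence gave expression; GF-AFC fluorescence gave viability.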
TGFb inhibitor – TGF-b pathway inhibition | HepG2 CAGA-GFP TGF-b/SMAD3 reporter, GFP fluorescence, 18 h; TGF-beta stimulated, 500 pg/mL final | Potency, µM (highest dose often 46.1 µM), actives largely listed as inhibitors | 410,000 compounds, 1.2% hits | AID 588855; also: nearly all actives have a fitted effect of over 65% in size
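TGF-beta reporter screen: HEPG2 CAGA-GFP, 1% FBS, 500 pg/mL TGF-beta final, 18 h; per-cell GFP summed per well; curves fitted and categorized by class.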
HepG2 tox – counter-screen for TGF-b inhibitors: cytotoxicity in HepG2 cells | HepG2 CAGA-GFP viability, ATP luminescence, 18 h | Potency, µM (titrated, usually from 46.1 µM), actives largely listed as cytotoxic | 410,000 compounds, 0.76% hits | AID 588856
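HepG2 CAGA-GFP cells (1000/well, DMEM with 1% FBS) received compound, then TGF-beta at 500 pg/mL final, and were incubated 18 hours at 37 degrees C. Viability was read by CellTiter-Glo luminescence. Media-only wells were set as complete cell-killing and DMSO as no toxicity.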
Hits are given with their value; - = inactive; ? = inconclusive; . = no result shown; [ ] = another dose, or the depositor's remark. Calls follow the shape of the dose curve; as a rule, active = well fitted curve in the direction sought with a large enough effect; inconclusive = small, poorly fitted or top-dose-only effect, or another doubt; inactive = no such curve, though single readings can be large; an effect the other way counts as inactive or inconclusive.

SMILES	RORg inh	VP16 counter	S2 tox	ATXN2 expr inh	TGFb inhibitor	HepG2 tox
COC(=O)NC(c1ccco1)[C@]1(C(C)=O)CCCC1=O (some centres undefined)	-[10 µM]	-[10 µM]	.	.	.	.
c1ccc2c(Nc3nc4c(s3)CCCC4)cccc2c1	12.6µM	?	-	-	?	-
CCN(CC)c1ccc(NC(=S)NC(=O)C2CCC2)cc1	1.8µM	6.3µM	-	-	-	-
Cc1ccc2[nH]c(C)c(/C=N/Nc3nc4ccccc4s3)c2c1	-	-	-	-	11µM	-
CC(=O)Nc1csc2ccccc12	-	-	-	.	-	-
CC1Cc2ccccc2N1C(=O)CN1CCC(n2nnc3cc(C(F)(F)F)ccc32)CC1 (centres undefined)	-	3.98µM	?	-	-	-
Cc1ccc2cccc(NC(=S)NC(=O)c3c(Br)cnn3C)c2n1	4µM	?	-	-	-	-
Cc1ccc(Cn2cnc3c(oc4ccccc43)c2=O)cc1	.	.	-	-	-	-
N#CNC(=Nc1cccc(F)c1)SCc1ccccc1	-	-	-	.	-	-
Cc1ccc(N=C2NC(=O)/C(=C/c3cccn3C)S2)cc1	-	-	-	.	-	-
FC(F)(F)c1cccc(-c2nnc3ccc(C(F)(F)F)cn23)c1	10µM	-	-	-	-	-
Cc1ccc(OCCCCn2ccnc2)c(Cl)c1	11.2µM	?	-	-	-	-
CC(C)c1nn2c(=O)cc(COC(=O)c3ccccc3NC(=O)C3CCCCC3)nc2s1	.	.	.	.	-	-
CCN1C(=O)[C@@H]2[C@@H]3CN(S(=O)(=O)c4ccc(C)cc4)[C@@H](c4ccccc4)[C@@H]3C(=O)C[C@@H]2C1=O	.	.	-	-	-	-
CCc1cc(-c2n[nH]c(=S)n2-c2cccc(C)c2)cs1	0.316µM	0.562µM	-	-	-	-
CNC(=S)NNC(=O)c1ccccc1Br	12.6µM	?	-	-	-	-
S=C(NCc1ccco1)Nc1ccc(Cl)cn1	2.5µM	2.8µM	-	-	-	-
Fc1ccc2nc(Nc3nc4cc5c(cc4s3)OCCO5)sc2c1	11.2µM	12.6µM	-	-	?	-
CCOC(=O)Cn1c(=O)oc2cc(S(=O)(=O)NCCCc3ccccc3)ccc21	?	12.6µM	-	-	-	-
CC(C)NC(=O)c1ccccc1NC(=O)/C=C/c1cccc([N+](=O)[O-])c1	?	7.9µM	-	-	-	-
COc1cc2nc(=S)n3[nH]c(CCn4nc(C)cc4C)nc3c2cc1OC	0.0562µM	0.0891µM	?	-	-	-
Cc1ccnn1CC(=O)N/N=C/c1ccc([N+](=O)[O-])s1	-	-	-	?	11µM	-
Cc1nn(C)c(C(=O)Nc2ccc(Cl)c([N+](=O)[O-])c2)c1Cl	-	-	-	-	-	-
CCN(C(=O)C1CCN(c2ncnc3c2nc2n3CCCCC2)CC1)c1cccc(Cl)c1	.	.	.	.	11.2µM	-
Cc1nc2cc(C(=O)O)ccc2n1-c1ccc(C(C)C)cc1	.	.	-	-	-	-
SMILES	RORg inh	VP16 counter	S2 tox	ATXN2 expr inh	TGFb inhibitor	HepG2 tox
O=C(CSc1ncccc1C(=O)O)c1cccc(C(F)(F)F)c1	-	-	-	-	-	-
CCOc1ccc(NC(=O)Cn2c(CCC(=O)O)ccc2-c2ccc(C)cc2)cc1	.	.	-	-	-	-
Cc1ccc(-c2nnc(Nc3ccc(O)cc3)c3ccccc23)cc1S(=O)(=O)NCC1CCCO1 (centres undefined)	.	.	?	-	6.3µM	-
CCOC(=O)C1CCCN(Cc2nc(N)nc(Nc3ccc(Cl)cc3)n2)C1 (centres undefined)	12.6µM	?	-	-	-	-
C=CCn1c(NC(=O)c2ccco2)nc2ccccc21	3.98µM	3.55µM	?	-	-	-
COc1cccc(C(=O)NC(=S)Nc2ccc3c4c(cccc24)CC3)c1	3.55µM	11.2µM	-	-	-	-
Cc1c(Cl)cccc1NC(=O)CCn1nc(C)c2c(C)n(-c3ccccc3)nc2c1=O	.	.	-	-	-	-
COc1ccccc1CN1CCN(C2CCN(C(=O)NC(C)C)CC2)C(=O)C1=O	.	.	-	-	-	-
C=CCSc1cc(C)nc2c(-c3ccccc3)cnn12	10µM	?	-	.	-	-
CC(C)C[C@H]1CN([C@@H](CC(C)C)CN2CCC[C@@H]2CN2C(=S)NC[C@@H]2Cc2ccc(O)cc2)C(=S)N1CC1CCCCC1	.	.	32µM	-	?	-
CON=C1C[C@]2(C[C@@H]3C[C@@H](C/C=C(\C)C[C@@H](C)/C=C/C=C4\CO[C@@H]5[C@H](O)C(C)=C[C@@H](C(=O)O3)[C@]45O)O2)O[C@H](/C(C)=C/C(C)C)[C@H]1C	.	.	16µM	.	.	.
COc1ccc(C(NC(C)=O)c2ccc3cccnc3c2O)cc1OC (centres undefined)	.	.	.	.	-	-
Fc1ccc(NC(=S)N/N=C/c2ccc(F)c(F)c2)cc1	0.71µM	3.2µM	-	-	?	-
Nc1nonc1C(=O)NCCNCc1cc(Br)ccc1OCc1ccccc1F	?	3.98µM	-	?	-	-
O=C1c2oc3ccc(Cl)cc3c(=O)c2C(c2ccccn2)N1CCCN1CCOCC1 (centres undefined)	22µM	?	.	-	-	-
O=C(Nc1nc2ccccc2[nH]1)c1ccccc1O	13µM	6.3µM	-	-	-	-
Cc1cc(C)cc(NC(=O)N2CCN(C)c3ncccc32)c1	.	.	-	-	-	-
CCCn1nnnc1NC(=O)COc1ccc(Cl)c(C)c1	5.01µM	4.47µM	-	-	-	-
Cc1ccc(-c2nnc(SCC(=O)N/N=C/c3ccccc3C(=O)O)n2-c2ccccc2)cc1	-	-	.	.	.	.
Clc1ccc(OCCOCCNCc2ccccc2)cc1Cl	-[1.91 µM]	-	-	.	11µM	-
Cc1cc(NC(=O)CSc2nc(C(C)(C)C)nc3ccccc23)no1	-	-	?	-	?	-
CCCc1cc(-c2n[nH]c(=S)n2CC(C)C)cs1	3.55µM	11.2µM	-	-	-	-
COc1cccc(/C=C2/Sc3ccc(C(=O)NCCN4CCCC4)cc3NC2=O)c1	-	?	?	.	?	14µM
CCn1c(CNC(C)=O)nnc1SCC(=O)c1ccc(Br)cc1	-	-	-	-	-	22.4µM
Cc1nc2ccn(Cc3cccs3)c(=O)c2cc1C(=O)Nc1ccccc1	.	.	.	.	?	-
O[C@@H]1CN(CC2CCCCC2)[C@@H](c2ccccc2)C[C@H]1n1cc(C2CC2)nn1	.	.	?	-	-	-
Cc1c(OCC(=O)NC2CC(C)(C)NC(C)(C)C2)ccc2c1oc(=O)c1ccccc12	-	-	?	18µM	-	-
CCCn1c(-c2ccncc2)n[nH]c1=S	?	-	-	-	-	-
CCCCCCC1CC(CCc2nc(=S)[nH][nH]2)C(=O)O1 (centres undefined)	-	-	-	-	-	-

Compound activity (PubChem BioAssay)
